From PubChem
This is a sample that favours compounds with a hit; in the whole collection about 19% have one here.
uPA generation: blocks generation of uPA at the cell surface; cell surface uPA generation assay, qHTS; Potency, µM (highest dose often 38.3 µM), inactives show top-dose activity change, negative = inhibition, hits mostly inhibitors; 330,000 tested, 0.31% active; AID 540303; active means well fitted inhibition curve with a large enough effect; inconclusive means small, poorly fitted or top-dose-only effect; inactive means no such curve, though single readings can be large or run the other way; tested in mouse RAW 264.7 cells; further: potency means the concentration at half of the fitted maximal effect; nearly all actives have a fitted effect of over 55% in size
HT1080-NT tox: kills 2HG-producing HT-1080-NT fibrosarcoma cells | HT-1080-NT fibrosarcoma viability, CellTiter-Glo ATP luminescence, 48 h | Potency, µM (series often up to 46.1 µM), for the others: top-dose activity, negative = less viability, most hits filed as cytotoxic | 360,000 tested, 1.6% active;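 further: NT is the 2HG producing partner of a matched IDH1 knockdown line; potency means the concentration at half of the fitted maximal effect; 0% = DMSO-treated cells and -100% = media-only wells without cells; nearly all actives have a fitted effect of over 55% in size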
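Read-out is CellTiter-Glo luminescence after 10 minutes at room temperature, following 48 hours' compound treatment of HT-1080-NT cells (750 cells/well, RPMI, 5% FBS, 37 degrees C).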
DT40 TDP1 CPT: DT40-hTDP1 cell growth loss with CPT | chicken DT40 Tdp1-/-;hTDP1 cells + 20 nM CPT, ATP luminescence, 48 h | Potency, µM (series often up to 46.2 µM), for the others: at the top dose activity change, negative = growth inhibition, actives largely listed as inhibitors | 420,000 tested, 12% active; further: potency means the concentration at half of the fitted maximal effect; nearly all actives have a fitted effect of over 55% in size
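Chicken DT40 Tdp1-/- cells stably complemented with human TDP1 were seeded at 400 cells/well in medium containing 20 nM camptothecin, exposed to pin-transferred compounds, and grown at 37 °C for at least 48 hr. Viability was read as ATP luminescence.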
HT1080 IDH1KD tx: toxicity to HT-1080 IDH1 knockdown cells (counter line); HT-1080 IDH1 knockdown viability, ATP luminescence, 48 h; Potency, µM (series often up to 46.1 µM), without a hit: at the top dose activity, negative = toxicity, usual class: cytotoxic; 360,000 tested, 2% active; AID 686971;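 further: potency means the concentration at half of the fitted maximal effect; 0% = DMSO wells and -100% = cell-free medium wells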
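IDH1KD HT-1080 cells, 750/well, RPMI + 5% FBS; compound pinned after 2 h settling; 48 h, 37 °C; CellTiter-Glo luminescence; % activity normalised to DMSO and no-cell wells; curves fitted, classed by r2 and efficacy.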
IL-1B inflam inh: inflammasome signaling inhibition, IL-1 beta readout; THP-1 LPS/ATP IL-1B secretion, AlphaLISA, 16 h; hits give low values; activity change, % at 57.5 µM; 360,000 tested, 4.7% active; in the data active means activity change below about -50%; inconclusive means mostly about -30% to -49%
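THP-1 cells pretreated 1 hr with compounds (up to 57.5 uM final), then stimulated with LPS (250 ng/mL final) plus ATP (1.25 mM final); secreted IL-1B measured by AlphaLISA after 16 hr, decreased signal indicating inhibition.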
DT40 TDP1 no CPT: qHTS for Inhibitors of human tyrosyl-DNA phosphodiesterase 1 (TDP1): qHTS in cells in absence of CPT. DT40 Tdp1-/- hTDP1 cells, no CPT, ATP luminescence, 48 h. Potency, µM (doses to about 46.2 µM), for the others: top-dose activity change, negative = growth inhibition, usual class: inhibitors. 420,000 tested, 15% active; further: potency means the concentration at half of the fitted maximal effect; nearly all actives have a fitted effect of over 55% in size
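Growth kinetics read by CellTiter-Glo luminescence after ≥48 hr at 37 °C. Cells: DT40 Tdp1-/- stably carrying human TDP1, 400 per well, compound exposure in the absence of CPT (DMSO vehicle).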
* hit, by the source's call; ? = inconclusive; . = not tested or not shown. Unless noted, the call rests on the fitted dose curve; in most records, active means well fitted curve in the direction sought with a large enough effect; inconclusive means small, poorly fitted or top-dose-only effect, or another doubt; inactive means no such curve, though single readings can be large; an effect the other way counts as inactive or inconclusive. Unless noted, on the % scale 0 is the no-effect control and ±100 the full control effect.

SMILES	uPA generation	HT1080-NT tox	DT40 TDP1 CPT	HT1080 IDH1KD tx	IL-1B inflam inh	DT40 TDP1 no CPT
O=S(=O)(c1ccc(OC(F)(F)F)cc1)N1CCC(c2nc3ccccc3s2)CC1	.	.	11%	.	.	23%
Brc1ccc2nc(-c3ccccc3)c(Nc3ccc4c(c3)OCO4)n2c1	.	.	-19%	.	.	-18%
COc1ccccc1NC(=O)CSC1CC(=O)N(c2ccc3c(c2)OCO3)C1=O (centres undefined)	.	1%	4.6µM*	7%	2	6.5µM*
COC(=O)n1c(=O)oc2cc(S(=O)(=O)N3CCCCC3)ccc21	.	2%	-22%	2%	4	-16%
COc1cccc(CNC(=O)C2CCN(Cc3cc4ccccc4n3Cc3ccc(C)cc3)CC2)c1	.	.	?	.	.	21µM*
C[n+]1ccnc2cc(Cl)ccc21	.	.	0.63µM*	.	.	0.71µM*
CC(C)C(=O)OCc1cc(=O)n2nc(C3CC3)sc2n1	.	.	-17%	.	.	6%
Cc1ccc(NC(=O)C2CCCN(c3ncnc4c3nc3n4CCCCC3)C2)c(Br)c1 (centres undefined)	.	.	5.8µM*	.	.	4.1µM*
CC1CCN(S(=O)(=O)c2ccc3nc(Nc4ccc(C#N)cc4)ccc3c2)CC1	.	.	?	.	.	21µM*
COc1ccccc1N(C)S(=O)(=O)c1ccc(C(=O)NC2CCCCC2)cc1	5%	-2%	15µM*	-12%	-21	?
COc1ccc(-c2n[nH]c(C(F)(F)F)c2-c2cc3ccccc3o2)c(O)c1	-17%	?	13µM*	?	-54*	15µM*
Nc1ccc(C(=O)N2CCCC2)cc1CS(=O)(=O)c1ccc(Cl)cc1	0%	18%	2%	5%	16	0%
O=C(CCS(=O)(=O)c1ccc(F)cc1)Nc1nnc(-c2ccco2)o1	-13%	-1%	?	2%	-20	?
CC(=O)OC1CC[C@@]2(C)C(CC[C@@]3(C)C2CC=C2C4CC(C)(C)CC[C@]4(C(=O)O)CC[C@@]23C)C1(C)C (some centres undefined)	.	.	-2%	.	.	-4%
COc1cc(OC)c2c(-c3ccccc3)cc(=O)oc2c1	-2%	2%	-12%	1%	21	-14%
Cc1cc(C)c(-c2csc(NC(=O)/C=C/c3cccs3)n2)c(C)c1	7%	-24%	?	-27%	-14	18µM*
FC(F)Oc1ccc(NC(=S)N2CCc3ccccc32)cc1	2%	-8%	-7%	-12%	-61*	?
S=C(Nc1ccc2nc(-c3ccccn3)c(-c3ccccn3)nc2c1)N1CCCCC1	0%	-6%	-25%	-12%	75	-21%
Cc1ccnc(NC(=O)c2ccccc2NC(=O)c2ccc(Cl)cc2Cl)c1	2.8µM*	2.9µM*	3.7µM*	4.6µM*	63	1.8µM*
COc1cccc2cc(C(=O)N3CCN(c4ccccc4F)CC3)c(=O)oc12	-1%	5%	-8%	7%	-6	12%
Cc1nc2ccccc2c(N)c1C(=O)/C=C/c1ccccc1	-17%	?	?	12µM*	-100*	?
O=C(CSc1n[nH]c(-c2ccccc2O)n1)N1CCCc2ccccc21	-11%	?	?	16µM*	36	21µM*
Cc1nc(N2CCOCC2)c2cc(-c3ccccc3)sc2n1	13%	-23%	?	-1%	?	18µM*
CCCCN1CC(COCc2ccccc2)Oc2cccc(OCCN3C(=O)[C@@H]4[C@H](C3=O)C3C=C[C@H]4C3)c2S1(=O)=O (some centres undefined)	0%	?	?	-30%	9	?
CCOC(=O)C1=C(CN2CCN(C(=O)c3ccco3)CC2)NC(=O)NC1c1ccc(OC)cc1 (centres undefined)	9%	-1%	-24%	0%	-13	-29%
